Measured values from PubChem BioAssay.
Where “and” joins values, the source holds several entries; their conditions need not be identical. Equal entries are not always repeated. Inconclusive results are not listed. Calls of active or inactive are those of the source.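 Rule for the calls, unless noted: active = normalized viability below 100% at a tested concentration; inactive = the rest.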

What was measured:
[1] = viability loss in pontine glioma line – cell-based, SU-DIPG-XVII, MIPE5.0, CellTiter-Glo, qHTS, dose response (AID 1347060; cut-off not given, nearly all actives have AC50 up to about 26 µM;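 for AC50: cells exposed to compound for 48 hours before viability readout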); details: CellTiter-Glo ATP luminescence
[2] = viability loss in pontine glioma line – cell-based, JHH-DIPG-1, MIPE4.0, CellTiter-Glo, qHTS, dose response (AID 1347062; cut-off not given, nearly all actives have AC50 up to about 27 µM;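 for AC50: cells exposed to compound for two days before readout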); details: JHH-DIPG-1 viability, CellTiter-Glo ATP luminescence
[3] = viability loss in pontine glioma line – cell-based, SU-DIPG-XIII, MIPE5.0, CellTiter-Glo, qHTS, dose response (AID 1347064; cut-off not given, nearly all actives have AC50 up to about 23 µM;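 for AC50: cells exposed to compound for 48 hours before the viability read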); details: CellTiter-Glo ATP luminescence
[4] = viability loss in pontine glioma line – cell-based, SU-DIPG-XXV, MIPE5.0, CellTiter-Glo, qHTS, dose response (AID 1347065; cut-off not given, nearly all actives have AC50 up to about 26 µM;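 note: cells exposed to compound for 48 hours before ATP readout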); details: CellTiter-Glo ATP luminescence
[5] = growth inhibition of DIPG cells – cell-based, MIPE4.0 library, CellTiter-Glo luminescence, qHTS (AID 1347066; cut-off not given, nearly all actives have AC50 up to about 30 µM;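 note: cells exposed to compound for 48 hours before readout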); details: SU-DIPG-VI viability, CellTiter-Glo ATP luminescence
[6] = JHH-DIPG-1 glioma cell viability, MIPE5.0 library, CellTiter-Glo luminescence, qHTS (AID 1347067; cut-off not given, nearly all actives have AC50 up to about 26 µM;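 note: cells exposed to compound for 48 hours before readout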); details: JHH-DIPG-1 glioma viability, CellTiter-Glo ATP luminescence
[7] = growth inhibition of DIPG cells – cell-based, MIPE5.0 library, qHTS (AID 1347068; cut-off not given, nearly all actives have IC50 up to about 30 µM;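 for IC50: cells exposed to compound for 48 hours before viability readout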); details: SU-DIPG-XXV viability
[8] = viability loss with induced miR-34 in A549 – imaging, A549 dox-inducible miR-34, nuclei and caspase counts, primary screen (AID 1347080;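 active = compounds whose cell count with miR-34 switched on is under 0.7 times the count with it off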); details: A549 miR-34 inducible, Hoechst nuclei count, 48 h
[9] = compounds altering HSF1 focus formation in cells – imaging, Selleck Cancer Library (AID 1347162; in the data active = plate-normalised HSF1 focus index below about 0.46); details: human cells, HSF1 nuclear foci imaging, at 10 µM; SSMD: measured here: HSF1 foci SSMD mean; cell count: measured here: cell number; plate-normalised HSF1 focus index: stronger effect = lower value
[10] = MELAS cybrid and Rieske KO viability enhancers – cell-based, MELAS cybrids, Rieske KO mouse fibroblasts, CellTiter-Glo, primary screen (AID 1508586;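 active = mean z-score across replicates of 1.96 or higher in either the MELAS or the Rieske mutant cell line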;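 note: z relative to plate mean and SD of compound and empty wells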); details: low glucose
[11] = drug combination growth inhibition, ovarian cancer – cell-based, oncology-focused library, rucaparib conditional, profiling panel (AID 1508598); details: patient-derived ovarian cancer cells, CellTiter-Glo viability, 144 h, stronger effect = lower value
[12] = P. berghei load reduction in hepatocytes – cell-based, HepG2, luciferase luminescence, HepG2 viability, primary screen (AID 624349; in the data active = parasite load remaining mostly below about 12%, no sharp cut-off; inactive = mostly above about 10%;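 note: 100% = mean of DMSO negative control wells on the same plate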); details: P. berghei liver stage in HepG2, luciferase luminescence, concentration not given here; parasite load remaining: stronger effect = lower value; viability: measured here: HepG2 viability without parasites
[13] = stronger effect = lower value, cell number ratio, induced over uninduced
[14] = measured here: relative caspase fold change +Dox/-Dox
[15] = measured here: total cells with miR-34 induction, stronger effect = lower value
[16] = measured here: total cells without miR-34 induction
[17] = MELAS cybrid survival, CellTiter-Glo 48 h, stronger effect = higher value
[18] = Rieske KO mouse fibroblast survival, CellTiter-Glo 72 h
[19] = at 0.000305 µM, OCI-C5x cells, with rucaparib 10 µM, 100% = cells with rucaparib alone
[20] = at 0.000305 µM, OCI-C5x cells, without rucaparib
[21] = at 0.000305 µM, OCI-P5x cells, with rucaparib 20 µM, 100% = cells with rucaparib alone
[22] = at 0.000305 µM, OCI-P5x cells, without rucaparib
[23] = at 0.00122 µM, OCI-C5x cells, with rucaparib 10 µM, 100% = cells with rucaparib alone
[24] = at 0.00122 µM, OCI-C5x cells, without rucaparib
[25] = at 0.00122 µM, OCI-P5x cells, with rucaparib 20 µM, 100% = cells with rucaparib alone
[26] = at 0.00122 µM, OCI-P5x cells, without rucaparib
[27] = at 0.00488 µM, OCI-C5x cells, with rucaparib 10 µM, 100% = cells with rucaparib alone
[28] = at 0.00488 µM, OCI-C5x cells, without rucaparib
[29] = at 0.00488 µM, OCI-P5x cells, with rucaparib 20 µM, 100% = cells with rucaparib alone
[30] = at 0.00488 µM, OCI-P5x cells, without rucaparib
[31] = at 0.0195 µM, OCI-C5x cells, with rucaparib 10 µM, 100% = cells with rucaparib alone
[32] = at 0.0195 µM, OCI-C5x cells, without rucaparib
[33] = at 0.0195 µM, OCI-P5x cells, with rucaparib 20 µM, 100% = cells with rucaparib alone
[34] = at 0.0195 µM, OCI-P5x cells, without rucaparib
[35] = at 0.0781 µM, OCI-C5x cells, with rucaparib 10 µM, 100% = cells with rucaparib alone
[36] = at 0.0781 µM, OCI-C5x cells, without rucaparib
[37] = at 0.0781 µM, OCI-P5x cells, with rucaparib 20 µM, 100% = cells with rucaparib alone
[38] = at 0.0781 µM, OCI-P5x cells, without rucaparib
[39] = at 0.313 µM, OCI-C5x cells, with rucaparib 10 µM, 100% = cells with rucaparib alone
[40] = at 0.313 µM, OCI-C5x cells, without rucaparib
[41] = at 0.313 µM, OCI-P5x cells, with rucaparib 20 µM, 100% = cells with rucaparib alone
[42] = at 0.313 µM, OCI-P5x cells, without rucaparib
[43] = at 1.25 µM, OCI-C5x cells, with rucaparib 10 µM, 100% = cells with rucaparib alone
[44] = at 1.25 µM, OCI-C5x cells, without rucaparib
[45] = at 1.25 µM, OCI-P5x cells, with rucaparib 20 µM, 100% = cells with rucaparib alone
[46] = at 1.25 µM, OCI-P5x cells, without rucaparib
[47] = at 5 µM, OCI-C5x cells, with rucaparib 10 µM, 100% = cells with rucaparib alone
[48] = at 5 µM, OCI-C5x cells, without rucaparib
[49] = at 5 µM, OCI-P5x cells, with rucaparib 20 µM, 100% = cells with rucaparib alone
[50] = at 5 µM, OCI-P5x cells, without rucaparib

Cc1cnc(Nc2ccc(OCCN3CCCC3)cc2)nc1Nc1cccc(S(=O)(=O)NC(C)(C)C)c1
inactive: outcome [2] | outcome [5] | fold change [8, 13] 1.01 | plate-normalised HSF1 focus index [9] 1.11 | viability [11, 19] 104% | viability [11, 20] 124% | viability [11, 22] 110% | viability [11, 23] 113% | viability [11, 24] 121% | viability [11, 26] 109% | viability [11, 27] 112% | viability [11, 28] 125% | viability [11, 29] 102% | viability [11, 30] 109% | viability [11, 31] 107% | viability [11, 32] 121% | viability [11, 34] 112% | viability [11, 35] 106% | viability [11, 36] 122% | viability [11, 38] 105% | viability [11, 39] 105% | viability [11, 40] 113%
1.95: fold change [8, 14]
1.73: SSMD [9]
2480: cell count [8, 15]
active: AC50 [1] 1.05 µM | AC50 [3] 5.9 µM | AC50 [4] 3.72 µM | AC50 [6] 5.25 µM | IC50 [7] 7.42 µM | z-score [10, 17] 1.98 | viability [11, 21] 98.4% | viability [11, 25] 99.3% | viability [11, 33] 95.4% | viability [11, 37] 99.2% | viability [11, 41] 81.7% | viability [11, 42] 96.3% | viability [11, 43] 93.7% | viability [11, 44] 84.4% | viability [11, 45] 78% | viability [11, 46] 88.7% | viability [11, 47] 2.62% | viability [11, 48] 55.3% | viability [11, 49] 1.43% | viability [11, 50] 2%
2450: cell count [8, 16]
6980: cell count [9]
-3.31: z-score [10, 18]

CN1CC(=O)NC1=NC(=O)Nc1cccc(Cl)c1
inactive: outcome [1] | outcome [2] | outcome [3] | outcome [4] | outcome [6] | outcome [7]
active: AC50 [5] 23.5 µM

Cc1cc(-c2ncc(CC(=O)Nc3ccc(-c4cnccn4)cn3)cc2C)ccn1
6130: cell count [8, 15]
inactive: outcome [1] | outcome [2] | outcome [3] | outcome [5] | outcome [7] | fold change [8, 13] 0.911 | z-score [10, 17] -0.348
0.85: z-score [10, 18]
0.406: fold change [8, 14]
6730: cell count [8, 16]

O=C1NC(=O)/C(=C/c2cccc(C(F)(F)F)c2)S1
inactive: parasite load remaining [12] 38.3% | outcome [1] | outcome [2] | outcome [4] | outcome [5] | outcome [6] | outcome [7]
85%: viability [12]

CC[C@@H]1C(=O)N(C)c2cnc(Nc3ccc(C(=O)NC4CCN(C)CC4)cc3OC)nc2N1C1CCCC1
7240: cell count [9]
active: AC50 [1] 0.0661 µM | AC50 [2] 8.33 µM | AC50 [3] 1.48 µM | AC50 [4] 0.0372 µM | AC50 [5] 20.9 µM | viability [11, 21] 89.2% | viability [11, 22] 77.1% | viability [11, 25] 89.5% | viability [11, 26] 50.9% | viability [11, 27] 51.4% | viability [11, 28] 47.2% | viability [11, 29] 74.9% | viability [11, 30] 17% | viability [11, 31] 40.7% | viability [11, 32] 37.1% | viability [11, 33] 71.7% | viability [11, 34] 18.2% | viability [11, 35] 38.3% | viability [11, 36] 30.4% | viability [11, 37] 66.7% | viability [11, 38] 16.5% | viability [11, 39] 32.5% | viability [11, 40] 30.3% | viability [11, 41] 48.5% | viability [11, 42] 15.8% | viability [11, 43] 15.9% | viability [11, 44] 18.2% | viability [11, 45] 43% | viability [11, 46] 15.1% | viability [11, 47] 18% | viability [11, 48] 21.9% | viability [11, 49] 34.3% | viability [11, 50] 15.2%
4.3: SSMD [9]
inactive: plate-normalised HSF1 focus index [9] 1.16 | viability [11, 19] 116% | viability [11, 20] 133% | viability [11, 23] 126% | viability [11, 24] 124%

COc1ccc2c(c1)c(C1=C(c3c[nH]c4ccccc34)C(=O)NC1=O)cn2CCCN(C)C
inactive: parasite load remaining [12] 27.6% | fold change [8, 13] 0.91 and 0.965 | z-score [10, 17] -0.592
4170 and 4590: cell count [8, 15]
0.481 and 1.22: fold change [8, 14]
4580 and 4760: cell count [8, 16]
-0.0818: z-score [10, 18]
active: AC50 [1] 20.9 µM | AC50 [2] 16.6 µM | AC50 [4] 20.9 µM | AC50 [6] 20.9 µM | IC50 [7] 29.5 µM
93.9%: viability [12]

O=C(Nc1ccccc1)Nc1ccc(-c2ccc(C(=O)[C@@H]3CCC[C@H]3C(=O)O)cc2)cc1
inactive: outcome [1] | outcome [2] | outcome [4] | outcome [5] | outcome [6] | outcome [7]

COc1cccc2c1C(=O)c1c(O)c3c(c(O)c1C2=O)C[C@@](O)(C(=O)CO)C[C@@H]3O[C@H]1C[C@H](N)[C@H](OC2CCCCO2)[C@H](C)O1 (some centres undefined)
active: AC50 [1] 417 nM and 332 nM | AC50 [2] 16.6 µM | AC50 [3] 2.95 µM and 833 nM | AC50 [4] 4.68 µM and 1.66 µM | AC50 [6] 2.95 µM and 2.35 µM | IC50 [7] 6.61 µM and 9.34 µM
